Source: PubChem BioAssay AID1159580 (chemical genetic matrix, 2015)
Hit rate of the full screen: of about 5,500 compounds, about 2,000 (36%) were called active. About 18% were inconclusive and are not listed. Some of the results follow. Values without a mark were called inactive. No stated cut-off is given here; in the data, active means normalized growth mostly below about 0.91 (no sharp cut-off); inconclusive means no clear call, values can overlap the other calls; inactive means mostly above about 0.92.

Experiment: chemical genetic growth profiling, strain panel (AID 1159580);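 further: tested at 20 µM; growth read once vehicle control cultures reached saturation at 30 °C; 1 = growth at the plate median or of vehicle wells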
Settings: growth OD

## Cc1cc(CC(=O)O)n(C)c1C(=O)c1ccc(Cl)cc1
S. cerevisiae deletion strains, locus YJR075W, strain HOC1, stronger effect = lower value
  normalized growth: 1
S. cerevisiae deletion strains, locus YKL009W, strain mrt4, stronger effect = lower value
  normalized growth: 0.962
S. cerevisiae deletion strains, locus YKL068W, stronger effect = lower value
  normalized growth: 1
S. cerevisiae deletion strains, locus YKL085W, strain MDH1 (second series), stronger effect = lower value
  normalized growth: 0.994
S. cerevisiae deletion strains, locus YKL085W, strain MDH1, stronger effect = lower value
  normalized growth: 0.994
S. cerevisiae deletion strains, locus YKL160W, strain elf1, stronger effect = lower value
  normalized growth: 1.05
S. cerevisiae deletion strains, locus YKL190W, strain CNB1, stronger effect = lower value
  normalized growth: 1.01
S. cerevisiae deletion strains, locus YKR001C, strain vps1, stronger effect = lower value
  normalized growth: 1.03
S. cerevisiae deletion strains, locus YKR026C, strain gcn3, stronger effect = lower value
  normalized growth: 1.03
S. cerevisiae deletion strains, locus YKR091W, strain srl3, stronger effect = lower value
  normalized growth: 1.02
S. cerevisiae deletion strains, locus YLL001W, strain dnm1, stronger effect = lower value
  normalized growth: 1
S. cerevisiae deletion strains, locus YLL026W, stronger effect = lower value
  normalized growth: 1.05
S. cerevisiae deletion strains, locus YLL041C, strain sdh2, stronger effect = lower value
  normalized growth: 1.02
S. cerevisiae deletion strains, locus YLR027C, strain aat2, stronger effect = lower value
  normalized growth: 1.03
S. cerevisiae deletion strains, locus YLR039C, strain RIC1, stronger effect = lower value
  normalized growth: 1
S. cerevisiae deletion strains, locus YLR058C, strain SHM2, stronger effect = lower value
  normalized growth: 0.996
S. cerevisiae deletion strains, locus YLR102C, strain apc9, stronger effect = lower value
  normalized growth: 1.01
S. cerevisiae deletion strains, locus YLR113W, strain HOG1, stronger effect = lower value
  normalized growth: 1.01
S. cerevisiae deletion strains, locus YLR221C, strain rsa3, stronger effect = lower value
  normalized growth: 1.01
S. cerevisiae deletion strains, locus YLR258W, strain gsy2, stronger effect = lower value
  normalized growth: 1.04
S. cerevisiae deletion strains, locus YLR262C, strain YPT6 (second series), stronger effect = lower value
  normalized growth: 1.01
S. cerevisiae deletion strains, locus YLR262C, strain YPT6, stronger effect = lower value
  normalized growth: 1.01
S. cerevisiae deletion strains, locus YLR268W, strain sec22, stronger effect = lower value
  normalized growth: 0.997
S. cerevisiae deletion strains, locus YLR320W, strain mms22, stronger effect = lower value
  normalized growth: 0.994
S. cerevisiae deletion strains, locus YLR330W, strain CHS5, stronger effect = lower value
  normalized growth: 0.992
S. cerevisiae deletion strains, locus YLR342W, strain FKS1 (second series), stronger effect = lower value
  normalized growth: 0.937
S. cerevisiae deletion strains, locus YLR342W, strain FKS1, stronger effect = lower value
  normalized growth: 1.01
S. cerevisiae deletion strains, locus YLR357W, strain rsc2, stronger effect = lower value
  normalized growth: 0.995
S. cerevisiae deletion strains, locus YLR370C, strain arc18, stronger effect = lower value
  normalized growth: 1.04
S. cerevisiae deletion strains, locus YLR371W, strain rom2, stronger effect = lower value
  normalized growth: 1.02
S. cerevisiae deletion strains, locus YLR384C, strain iki3, stronger effect = lower value
  normalized growth: 1.04
S. cerevisiae deletion strains, locus YLR418C, strain cdc73, stronger effect = lower value
  normalized growth: 0.99
S. cerevisiae deletion strains, locus YML016C, strain PPZ1, stronger effect = lower value
  normalized growth: 0.994
S. cerevisiae deletion strains, locus YML032C, strain rad52, stronger effect = lower value
  normalized growth: 1.02
S. cerevisiae deletion strains, locus YML120C, strain ndi1, stronger effect = lower value
  normalized growth: 1.02
S. cerevisiae deletion strains, locus YML124C, strain tub3, stronger effect = lower value
  normalized growth: 1.01
S. cerevisiae deletion strains, locus YMR058W, strain fet3, stronger effect = lower value
  normalized growth: 1.03
S. cerevisiae deletion strains, locus YMR078C, strain ctf18, stronger effect = lower value
  normalized growth: 1.01
S. cerevisiae deletion strains, locus YMR125W, strain sto1, stronger effect = lower value
  normalized growth: 1.03
S. cerevisiae deletion strains, locus YMR129W, stronger effect = lower value
  normalized growth: 1.02
S. cerevisiae deletion strains, locus YMR205C, strain PFK2, stronger effect = lower value
  normalized growth: 1.02
S. cerevisiae deletion strains, locus YMR223W, strain ubp8, stronger effect = lower value
  normalized growth: 0.994
S. cerevisiae deletion strains, locus YMR231W, strain pep5, stronger effect = lower value
  normalized growth: 1.03
S. cerevisiae deletion strains, locus YMR263W, strain SAP30, stronger effect = lower value
  normalized growth: 0.993
S. cerevisiae deletion strains, locus YMR307W, strain GAS1, stronger effect = lower value
  normalized growth: 0.947
S. cerevisiae deletion strains, locus YNL067W, strain RPL9B, stronger effect = lower value
  normalized growth: 0.997
S. cerevisiae deletion strains, locus YNL071W, strain lat1, stronger effect = lower value
  normalized growth: 1.02
S. cerevisiae deletion strains, locus YNL128W, strain TEP1, stronger effect = lower value
  normalized growth: 1.01
S. cerevisiae deletion strains, locus YNL153C, strain GIM3, stronger effect = lower value
  normalized growth: 0.991
S. cerevisiae deletion strains, locus YNL183C, strain NPR1, stronger effect = lower value
  normalized growth: 0.963
S. cerevisiae deletion strains, locus YNL209W, strain ssb2, stronger effect = lower value
  normalized growth: 1.05
S. cerevisiae deletion strains, locus YNL233W, strain BNI4, stronger effect = lower value
  normalized growth: 0.993
S. cerevisiae deletion strains, locus YNL248C, strain rpa49, stronger effect = lower value
  normalized growth: 1.02
S. cerevisiae deletion strains, locus YNL250W, strain rad50, stronger effect = lower value
  normalized growth: 1.01
S. cerevisiae deletion strains, locus YNL271C, strain bni1, stronger effect = lower value
  normalized growth: 1.01
S. cerevisiae deletion strains, locus YNL298W, strain CLA4, stronger effect = lower value
  normalized growth: 0.998
S. cerevisiae deletion strains, locus YNL307C, strain MCK1, stronger effect = lower value
  normalized growth: 0.901 (active)
S. cerevisiae deletion strains, locus YNL322C, strain KRE1 (second series), stronger effect = lower value
  normalized growth: 1.02
S. cerevisiae deletion strains, locus YNL322C, strain KRE1, stronger effect = lower value
  normalized growth: 1.01
S. cerevisiae deletion strains, locus YNR049C, strain mso1, stronger effect = lower value
  normalized growth: 1.02
S. cerevisiae deletion strains, locus YNR052C, strain pop2, stronger effect = lower value
  normalized growth: 1.01
S. cerevisiae deletion strains, locus YOL006C, strain TOP1, stronger effect = lower value
  normalized growth: 0.895
S. cerevisiae deletion strains, locus YOL012C, strain htz1
  normalized growth: 1.55
S. cerevisiae deletion strains, locus YOL147C, strain pex11, stronger effect = lower value
  normalized growth: 1.02
S. cerevisiae deletion strains, locus YOR001W, strain rrp6, stronger effect = lower value
  normalized growth: 1.01
S. cerevisiae deletion strains, locus YOR061W, strain CKA2, stronger effect = lower value
  normalized growth: 1.01
S. cerevisiae deletion strains, locus YOR069W, strain VPS5, stronger effect = lower value
  normalized growth: 1
S. cerevisiae deletion strains, locus YOR070C, strain gyp1, stronger effect = lower value
  normalized growth: 1.02
S. cerevisiae deletion strains, locus YOR080W, strain dia2, stronger effect = lower value
  normalized growth: 1.03
S. cerevisiae deletion strains, locus YOR083W, strain WHI5, stronger effect = lower value
  normalized growth: 1.04
S. cerevisiae deletion strains, locus YOR106W, strain vam3, stronger effect = lower value
  normalized growth: 1.05
S. cerevisiae deletion strains, locus YOR136W, strain idh2, stronger effect = lower value
  normalized growth: 1.02
S. cerevisiae deletion strains, locus YOR144C, strain elg1, stronger effect = lower value
  normalized growth: 1.01
S. cerevisiae deletion strains, locus YOR184W, strain ser1, stronger effect = lower value
  normalized growth: 0.983
S. cerevisiae deletion strains, locus YOR231W, strain MKK1, stronger effect = lower value
  normalized growth: 1.01
S. cerevisiae deletion strains, locus YOR265W, strain rbl2, stronger effect = lower value
  normalized growth: 1.05
S. cerevisiae deletion strains, locus YOR270C, strain vph1, stronger effect = lower value
  normalized growth: 1.05
S. cerevisiae deletion strains, locus YOR290C, strain snf2, stronger effect = lower value
  normalized growth: 1.06
S. cerevisiae deletion strains, locus YOR316C, strain cot1, stronger effect = lower value
  normalized growth: 1.01
S. cerevisiae deletion strains, locus YPL051W, strain arl3, stronger effect = lower value
  normalized growth: 1.04
S. cerevisiae deletion strains, locus YPL055C, strain LGE1, stronger effect = lower value
  normalized growth: 1
S. cerevisiae deletion strains, locus YPL078C, strain atp4, stronger effect = lower value
  normalized growth: 1.04
S. cerevisiae deletion strains, locus YPL106C, strain sse1, stronger effect = lower value
  normalized growth: 1.04
S. cerevisiae deletion strains, locus YPL240C, strain hsp82, stronger effect = lower value
  normalized growth: 1.03
S. cerevisiae deletion strains, locus YPL241C, strain CIN2, stronger effect = lower value
  normalized growth: 0.996
S. cerevisiae deletion strains, locus YPL256C, strain CLN2, stronger effect = lower value
  normalized growth: 1.02
S. cerevisiae deletion strains, locus YPR119W, strain clb2, stronger effect = lower value
  normalized growth: 1.01
S. cerevisiae deletion strains, locus YPR141C, strain kar3, stronger effect = lower value
  normalized growth: 1.01
S. cerevisiae deletion strains, locus YPR163C, strain tif3, stronger effect = lower value
  normalized growth: 1.01
S. cerevisiae deletion strains, locus YPR167C, strain met16, stronger effect = lower value
  normalized growth: 1
S. cerevisiae deletion strains, strain wtn01, stronger effect = lower value
  normalized growth: 1.01
S. cerevisiae strains, strain wild type, stronger effect = lower value
  normalized growth: 1.01
